Measurements reported in PubChem BioAssay AID2216 (Broad Institute, 2009).
The whole screen tested about 300,000 compounds, of which about 3,300 (1.1%) were called active. Not shown: some 6% with an inconclusive outcome.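 The calls were made as follows: active = more than half of the replicate wells show a fall in the fluorescence ratio signal beyond about 16% (limit read from the data, passing the limit was not always enough); inconclusive = exactly half of the replicate wells pass the set limit; inactive = fewer than half of replicates pass the limit.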 The entries come from a sample that favours actives as a whole.

tested on: Ran GTPase (GTP-bound) - importin-beta complex; experiment: disruptors of Ran-importin-beta complex formation – biochemical, FRET, CFP-Ran, YFP-importin-beta, homogeneous, primary screen (AID 2216); conditions: cell-free CFP-Ran/YFP-importin-beta FRET ratio; active compounds read high; concentration not given here;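 also: 0% = DMSO wells and 100% = Ran loaded with GDP instead of GTP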

SMILES | inhibition
O=C(NCCOc1cccnc1)c1ccc(OC2CCN(Cc3ccccn3)CC2)cc1 | 0.854% (inactive)
Cc1csc(NC(=O)CSc2nc(=O)cc(N)n2-c2ccc(F)cc2)n1 | 1.41% (inactive)
Cc1cc2nc3c(=O)n(Cc4ccccc4)c(=O)[nH]c3nc2cc1N | -261% (inactive)
COc1ccc(C(=O)C[n+]2ccc(C)cc2)cc1 | 6.13% (inactive)
CCOC(=O)N1CCN(CC(=O)Nc2cc(C)nn2-c2nc3ccccc3s2)CC1 | -2.13% (inactive)
O=C(N/N=C/c1cc(Br)c(O)c([N+](=O)[O-])c1)C(O)(c1ccccc1)c1ccccc1 | -0.0435% (inactive)
CC(=O)N1CCc2c(sc(NC(=O)CCS(=O)(=O)c3ccccc3)c2C#N)C1 | 2.62% (inactive)
CCCCOc1ccc(CSC(=N)N)cc1[N+](=O)[O-] | -0.296% (inactive)
CN(C)C(CNC(=O)c1cccc(S(=O)(=O)Nc2ccc(Br)cc2)c1)c1ccco1 (configuration not stated) | -0.145% (inactive)
CC(=O)c1c(-c2ccccc2)c2ccccc2[nH]c1=O | -2.98% (inactive)
CCCCc1nc2cc(C(=O)N3CCCCC3CCO)ccc2o1 (configuration not stated) | 2.55% (inactive)
CC1Cc2cc(/C(O)=C3\C(=O)C(=O)N(CCN4CCOCC4)C3c3ccccc3F)ccc2O1 (configuration not stated) | 1.9% (inactive)
CCOC(=O)c1c(NC(=S)Nc2ccccc2C)sc2c1CCC2 | -2.16% (inactive)
CC1(C)CC(=O)NC=C(c2ccccc2)C1 | 25.4% (active)
Cc1cc(C)c(-c2c(O)c3ccccc3n(C)c2=O)c(C)c1 | -1.11% (inactive)
C=CCOc1cccc(C2C(C(=O)c3ccc(C)o3)=C(O)C(=O)N2c2nnc(C)s2)c1 (configuration not stated) | -5.03% (inactive)
CCC(=O)Nc1c(S(=O)(=O)c2ccccc2)c2nc3ccccc3nc2n1Cc1ccccc1 | 22.2% (active)
CCc1ccc(C(=O)COC(=O)c2ccco2)cc1 | -1.46% (inactive)
COc1ccccc1NS(=O)(=O)c1ccc(C(=O)N2CCN(c3ccccc3O)CC2)cc1 | 1.18% (inactive)
CCOc1ccc2nc(N3CCCN(C(=O)Nc4ccccc4C)CC3)c(C#N)cc2c1 | 119% (active)
CN1CCN(c2ccc(NC(=O)c3ccc4c(c3)[nH]c(=O)n4Cc3ccc(F)cc3)cc2)CC1 | 0.81% (inactive)
COc1ccc2c(c1)C(=O)Nc1cc(Cl)ccc1N2 | 1.28% (inactive)
CCOC(=O)C1(Cc2ccccc2C)CCCN(C(=O)c2ccc(COC)o2)C1 (configuration not stated) | -3.09% (inactive)

SMILES | inhibition
CC1CN(c2cc(=O)n(-c3cccc(Br)c3)c(=O)[nH]2)CC(C)O1 (configuration not stated) | 39.6% (active)
COc1cc(C(=O)NCC(=O)N2CC=C(c3ccccc3)CC2)cc(OC)c1OC | 0.563% (inactive)
COc1ccc(/C=N/Nc2cc(N3CCOCC3)nc(C)n2)c(OC)c1 | -3.31% (inactive)
CCOC(=O)c1ccccc1NC(=O)c1c(N)n(C)c(=O)[nH]c1=O | -1.23% (inactive)
CCN1CCc2nc(NC(=O)c3cc(F)c(F)cc3Cl)sc2C1 | 19.6% (active)
Cc1cc(C)c(S(=O)(=O)NCC(c2ccc3c(c2)OCO3)N2CCOCC2)c(C)c1 (configuration not stated) | 2.24% (inactive)
COc1ccc(Cl)cc1NC(=O)CN(C)C(=O)c1cc(-c2cccs2)nn1-c1ccccc1 | 0.469% (inactive)
Cc1ccc(C)c(-c2nnc(NC(=O)CS(=O)(=O)c3ccccc3)o2)c1 | -0.829% (inactive)
CCCNC(=O)c1c(N)n(-c2ccc(S(N)(=O)=O)cc2)c2nc3ccccc3nc12 | 12.3% (inactive)
CC(=O)N1CCc2c(sc(NC(=O)CCS(=O)(=O)c3ccc(C)cc3)c2C(N)=O)C1 | 32.8% (active)
COc1ccc(C(=O)CC(=O)c2ccc(C)cc2)c(O)c1 | 2.86% (inactive)
CCCc1cc(=O)oc2c(C)c(OCC(=O)NCc3ccccn3)ccc12 | 0.0468% (inactive)
COCc1ccc(C(=O)N2CCc3c([nH]c4ccccc34)C2c2ccccn2)s1 (configuration not stated) | 0.202% (inactive)
O=C(Nc1ccc(Cl)cc1)N1CCc2[nH]c3ccccc3c2C1 | 29.2% (active)
O=C(CCC1CCCN(C(=O)c2ccc(F)c(F)c2)C1)N1CCN(c2ccccn2)CC1 (configuration not stated) | 2.85% (inactive)
CCCn1nc(NS(=O)(=O)c2ccc(F)cc2)c2cc3ccccc3nc21 | 4.53% (inactive)
CCOc1ccc(S(=O)(=O)NCCC(=O)N2CCCCCCC2)cc1 | 0.262% (inactive)
Cc1ccc(Nc2c3c(nc4ccccc24)CCC3)cc1 | 2.17% (inactive)
Cc1ccc(S(=O)(=O)CC(=O)Nc2sc(C)c(C)c2C(N)=O)cc1 | 1.11% (inactive)
CCn1nc(NC(=O)c2ccco2)c2cc3ccc(C)cc3nc21 | 23.1% (active)
CCCCN1C(N)=NC[C@@H]1Cc1ccccc1 | -2.74% (inactive)
O=C(Nc1ccc(C(=O)N2CCOCC2)cc1)Nc1cccc(C(F)(F)F)c1 | -2.36% (inactive)
CCN(CC(=O)Nc1ccc(S(=O)(=O)N2CCCC2)cc1)CC(=O)Nc1cccc(OC)c1 | 4.35% (inactive)

SMILES | inhibition
COc1ccc(C)cc1NC(=O)CSc1nc(SC)ns1 | 2.19% (inactive)
COc1ccc(C(=O)C[n+]2ccc(N)c(C)c2C)cc1 | 26.2% (active)
N#Cc1c(N)n(CCOC(=O)c2ccc(Cl)cc2)c2nc3ccccc3nc12 | 39.9% (active)
N#CC1=C(N)Oc2cc(O)ccc2C1C1CCCCC1 (configuration not stated) | 140% (active)
COc1cc2c(cc1O)[C@H](Cc1ccc(Oc3cc(C[C@@H]4NCCc5cc(OC)c(O)cc54)ccc3O)cc1)NCC2 | -9.25% (inactive)
O=C(Nc1ccc(N2CCCCC2)cc1)c1cc(S(=O)(=O)N2CCOCC2)ccc1F | -0.386% (inactive)
CCCCn1c(N)c(N(CC(C)C)C(=O)c2cccc(S(=O)(=O)N3CC(C)OC(C)C3)c2)c(=O)[nH]c1=O (configuration not stated) | -2.71% (inactive)
Cc1ccccc1-c1nc(C#N)c(NCc2ccco2)o1 | -0.838% (inactive)
CCC(c1nnc(SCC(=O)NNC(=O)c2ccccc2)n1Cc1ccccc1)N(C)C (configuration not stated) | -5.06% (inactive)
COC(=O)c1ccc(SCc2ccccc2)nc1 | 1.08% (inactive)
CCCNS(=O)(=O)c1ccc2c(c1)CCCN2C(C)=O | 23.9% (active)
CCOc1ccc(NC(=O)CN(C)C(=O)COc2cccc(CC)c2)cc1OCC | -1.27% (inactive)
CCN1CCN(c2ccc(S(=O)(=O)N3CCCCC3)cc2NC(=O)Cc2c(Cl)cccc2Cl)CC1 | 1.25% (inactive)
COCCN1C2=C(COC(C)(C)C2)C(=S)NC1c1ccccc1 (configuration not stated) | 18.1% (active)
Cc1cc(C(=O)OC(C)C(=O)NC2CCCCC2C)c(C)o1 (configuration not stated) | -3.61% (inactive)
CC(C)Nc1nnc(SC(C)C(=O)N(C)C2CCCCC2)s1 (configuration not stated) | 2.7% (inactive)
CCc1cccc(C)c1NC(=O)COC(=O)CNC(=O)c1cccs1 | 0.115% (inactive)
N#C/C(=C/c1ccc(N2CCOCC2)o1)C(=O)N1CCOCC1 | 39.5% (active)
COc1ccc2oc(=O)c(C(=O)N3CCCC3)cc2c1 | 0.715% (inactive)
Cc1ccc(C(=O)CN2C(=O)NC3(CCc4ccccc43)C2=O)c(C)c1 (configuration not stated) | -0.128% (inactive)
COC(=O)Cc1cc(=O)oc2c(C)c(O)ccc12 | 60.4% (active)
CC1CCN(c2ccc(-c3ccc(NC(=O)c4ccco4)cc3)nn2)CC1 | 0.987% (inactive)
CCN1C(=O)[C@H]2[C@@H](c3ccc(-c4ccc(F)cc4)cc3)N[C@@](Cc3ccccc3)(C(=O)OC)[C@H]2C1=O | -2.12% (inactive)

SMILES | inhibition
CC(C)N1CCc2c(sc(NC(=O)Cc3ccccc3)c2C#N)C1 | 156% (active)
CC(=O)c1cc(C#N)c(N2CCCCC2)nc1C | 2.36% (inactive)
COc1ccc2c(c1)CCc1cn3ncc(C#N)c3nc1-2 | 10.6% (inactive)
Cc1cccc(N2CCN(C(=O)CCS(=O)(=O)c3ccc4c(c3)NC(=O)C(C)S4)CC2)c1C (configuration not stated) | 1.94% (inactive)
Cc1onc(-c2ccccc2Cl)c1C(=O)N(Cc1ccc(N(C)C)cc1)C(C)C | -1.47% (inactive)
CCN(CC)c1ccc2cc(C(N)=O)/c(=N\NC(=O)c3ccncc3)oc2c1 | 135% (active)
COc1ccc(C(=O)Nc2cccc(NC(=O)c3ccc(OC)cc3OC)n2)c(OC)c1 | 3.03% (inactive)
COc1cc(C2C(C(=O)c3ccc(C)o3)=C(O)C(=O)N2CCc2ccccc2)ccc1O (configuration not stated) | -0.99% (inactive)
Oc1ccc(N=Cc2sc3ccccc3c2Cl)cc1 | 5.46% (inactive)
COc1cccc(C(=O)OCc2cc(=O)oc3c(C)c(C)ccc23)c1OC | -2.35% (inactive)
CCOc1cc2ccccc2cc1C(=O)Nc1ccccn1 | 3.29% (inactive)
COc1ccc(C2C(C#N)=C(N)Oc3cc(N)ccc32)cc1OC (configuration not stated) | 70.8% (active)
CC(=O)c1cc(C#N)c(N2CC(C)OC(C)C2)nc1C (configuration not stated) | 25.3% (active)
Cn1nccc1C(=O)NC1CCCc2c1cnn2-c1ccccc1F (configuration not stated) | 1.44% (inactive)
O=C(CCCN=C1NS(=O)(=O)c2ccccc21)OCC(=O)c1ccc(F)c(F)c1 | 3.32% (inactive)
CCCCn1c(N)c(N(CC)C(=O)c2ccc(N(C)S(=O)(=O)c3ccc(C)cc3)cc2)c(=O)[nH]c1=O | -4.28% (inactive)
Cc1cc(/C=C2/SC(=O)N(CC(=O)N3CCCC3)C2=O)c(C)n1C | -0.395% (inactive)
CCN(CC(=O)Nc1cccc(S(=O)(=O)N2CCCCC2)c1)Cc1ccccc1 | 16.2% (active)
COc1ccc(C(CNC(=O)c2cccc(NS(=O)(=O)c3ccc(C)c(F)c3)c2)N2CCCC2)cc1 (configuration not stated) | -0.978% (inactive)
O=C(/C=C/c1ccc([N+](=O)[O-])o1)NNC(=O)c1ccc(F)cc1 | -0.948% (inactive)
COc1ccc(CNC(=O)C2(CC3CC(c4ccccc4)=NO3)CCN(C(=O)c3cccc(O)c3)CC2)cc1 (configuration not stated) | 5.15% (inactive)
C=CCNC(=S)N1CCc2[nH]c3ccccc3c2C1 | 3.44% (inactive)
COc1ccc(Cc2nnc(NC(=O)c3cc(OC)c(OC)c(OC)c3)s2)cc1OC | 3.23% (inactive)
